Hits are enriched below; roughly 2.6% of the tested compounds scored in any of these assays.
HepG2 tox – qHTS for Inhibitors of TGF-b: Cytotox Counterscreen | AID 588856, 2011 | Potency, µM (top dose mostly 46.1 µM), for the others: at the highest dose activity change, negative = cytotoxicity, hits mostly cytotoxic | 0.76% of 410,000 active | HepG2 CAGA-GFP viability, ATP luminescence, 18 h; also: potency is read from the fitted curve at half-maximal effect
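HepG2 CAGA-GFP cells (1000/well, DMEM with 1% FBS) received compound, then TGF-beta at 500 pg/mL final, and were incubated 18 hours at 37 degrees C. Viability was read by CellTiter-Glo luminescence. Media-only wells were set as complete cell-killing and DMSO as no toxicity.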
TGFb SMAD3 inh – qHTS for Inhibitors of TGF-b. 1.2% of 410,000 active. AID 588855, 2011. HepG2 CAGA-GFP TGF-b/SMAD3 reporter, GFP fluorescence, 18 h; TGF-beta stimulated, 500 pg/mL final. Potency, µM (highest dose often 46.1 µM), for the others: top-dose activity, negative = inhibition, most hits filed as inhibitors; also: potency is read from the fitted curve at half-maximal effect; % is scaled to controls: 0 for no effect and ±100 for the full control effect; nearly all actives have a fitted effect of over 65% in size
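First, reporter cells (HEPG2 CAGA-GFP) rested 2 h at 37 degrees C. Next, compounds were pinned in and TGF-beta added to 500 pg/mL final. After 18 h, GFP was imaged per cell and summed per well.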
S2 tox – Viability Counterscreen for Primary qHTS for Inhibitors of ATXN expression. S2 cells (HEK-293 line with an ATXN2-luciferase reporter) viability, CellTiter-Fluor protease fluorescence, 24 h. 0.49% of 400,000 active. Potency, µM (top dose mostly 56.7 µM), usual class: cytotoxic. AID 651635, 2014; also: potency is read from the fitted curve at half-maximal effect; nearly all actives have a fitted effect of over 40% in size
Giardia kill – Small Molecules that selectively kill Giardia lamblia: qHTS; Giardia lamblia trophozoite viability; activity change, % at 7.66 µM, hits read low; 0.15% of 340,000 active; in the data active = activity change below about -80%; inconclusive = between about -30% and that limit;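 also: parasites exposed to compound for two days anaerobically before the ATP read; % is scaled to controls: 0 for no effect and ±100 for the full control effect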
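Viability, read as ATP luminescence: trophozoites at 100 cells/well, compound added, 48 hrs anaerobic at 37 deg C, then 15-30 min room-temperature development before reading.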
uPA generation – qHTS for Inhibitors of Cell Surface uPA Generation; cell surface uPA generation assay, qHTS; Potency, µM (highest dose often 38.3 µM), for inactives: at the top dose activity change, negative = inhibition, actives largely listed as inhibitors; 0.31% of 330,000 active; active = well fitted inhibition curve with a large enough effect; inconclusive = small, poorly fitted or top-dose-only effect; inactive = no such curve, though single readings can be large or run the other way; tested in mouse RAW 264.7 cells; also: potency is read from the fitted curve at half-maximal effect; % is scaled to controls: 0 for no effect and ±100 for the full control effect; nearly all actives have a fitted effect of over 55% in size
ATXN2 expr inh – Primary qHTS for Inhibitors of ATXN expression | HEK-293 ATXN2-luciferase reporter, luminescence, 24 h | Potency, µM (titrated, usually from 57 µM), for inactives: top-dose activity change, negative = inhibition, usual class: inhibitors | 0.72% of 360,000 active | AID 1745845, 2022; also: potency is read from the fitted curve at half-maximal effect; % is scaled to controls: 0 for no effect and ±100 for the full control effect; nearly all actives have a fitted effect of over 55% in size
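ATXN2-luciferase reporter cells (luciferase flanked by upstream and downstream ATXN2 gene portions) were treated 24 h at 37 °C with compounds at up to 57 uM. SteadyGlo luminescence gave expression; GF-AFC fluorescence gave viability.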
The depositor's hits bear a star; i = inactive; ? = inconclusive; · = not tested or not shown; [ ] = dose if it differs, or a comment. Unless noted, calls follow the shape of the dose curve; as a rule, active = well fitted curve in the direction sought with a large enough effect; inconclusive = small, poorly fitted or top-dose-only effect, or another doubt; inactive = no such curve, though single readings can be large; an effect the other way counts as inactive or inconclusive.

SMILES | HepG2 tox | TGFb SMAD3 inh | S2 tox | Giardia kill | uPA generation | ATXN2 expr inh
COCCNC(=O)Cc1c(C)c2c(cc(C)c3c(C)coc32)oc1=O | -4.8% | -13.0% | · | -11.8 | 7.6% | ·
C[C@@H]1CN(Cc2ccc3c(c2)CN(C(=O)CCc2nc4ccc(F)cc4[nH]2)CCO3)C[C@H](C)O1 | · | · | i | · | · | ·
Nc1ccc2cc3ccc(N)cc3nc2c1 | · | · | ? | · | · | 2.51µM*
Cc1cc(NC(=O)c2ccco2)sc1C | -32.2% | 3.7% | i | -14.9 | -5.8% | 24.6%
O=C(CCS(=O)(=O)c1ccccc1)Nc1ncc([N+](=O)[O-])s1 | -58.3% | 15.8µM* | i | -80.7* | -16.4% | -5.0%
CC(=O)CSc1ccc(-c2nc3ccccc3[nH]2)cn1 | 10µM* | -0.6% | i | ? | -13.0% | -29.2%
CCOc1ccc(N=Cc2c(C)[nH]n(-c3nc4ccccc4[nH]3)c2=O)cc1 | 2.51µM* | -21.9% | i | -19.4 | -9.3% | -36.1%
C=CCOc1cc(Cl)ccc1C(=O)NCCN(CC)CC | · | · | i | · | · | -9.7%
S=C(NCCN1CCOCC1)N/N=C/c1cccs1 | 8.91µM* | 4.47µM* | 5.01µM* | -14.5 | -90.7% | ·
Cc1ccc(C2CC(C(F)(F)F)n3nc(C(=O)NCc4c(C)nn(C)c4C)c(Cl)c3N2)cc1 (stereo not given) | -59.2% | 12.6µM* | i | -18.0 | -7.1% | ?
Cc1cc(C(=O)COc2cccnc2[N+](=O)[O-])c(C)n1-c1ccccc1 | 1.9% | 15.3% | ? | -88.5* | 1.2% | ?
Cc1ccc(Cn2c(=N)n(CC(O)COc3ccccc3)c3ccccc32)cc1 (stereo not given) | 2.82µM* | ? | i | -18.9 | -6.7% | -23.9%
C=C(CN(C)C)C(=O)c1cc(C)ccc1C | -107.2% | 2.51µM* | 10.6µM* | -10.4 | 16.5% | 10.6µM*
Cc1ccc(C(=O)Nc2ccc(CC(=O)O)cc2)o1 | -0.8% | 9.7% | i | 16.5 | -4.0% | -18.8%
COCCNc1nc(NCCOc2ccccc2Cl)c2sc(-c3ccccc3)cc2n1 | 14.1µM* | ? | ? | · | · | 0.0%
CCOC(=O)C1=C(O)/C(=C/c2ccc(-c3ccccc3C(=O)O)o2)SC1=Nc1ccc(C)cc1 | -17.5% | -36.8% | i | 14.2 | ? | ·
c1ccc(-c2cnc(-c3ccccn3)nn2)cc1 | -36.1% | ? | ? | ? | 6.31µM* | ?
Cc1cccc(NC(=O)C2CCCN(S(=O)(=O)c3cccc4nsnc34)C2)c1 (stereo not given) | -44.1% | ? | i | 30.3 | 8.2% | -16.1%
O=C(C[n+]1csc2ccccc21)c1ccc(I)cc1 | -2.5% | -2.4% | · | · | · | ·
CCCCn1c(Nc2ccccc2)nc2ccccc21 | -12.7% | 16.8% | i | 25.9 | -3.9% | 0.0%
Cc1ccc(-c2nc3cc(Cl)ccc3o2)cc1NC(=O)COc1ccccc1C | 1.3% | -0.8% | · | · | · | ·
Oc1ccc(/C=N/Nc2nccnc2Cl)cc1 | -78.0% | -0.4% | i | -6.2 | -8.7% | 21.5%
O=C(NCC1Cc2cccc(-c3ncccn3)c2O1)C1CCCO1 (stereo not given) | · | · | i | · | · | ·
COC(=O)c1c(OCc2ccccn2)cc(=O)n2c1CCN(Cc1ccc3nsnc3c1)CC2 | · | · | i | · | · | ·
COc1cc2c(Oc3ccc(-c4cnc(Nc5ccc(F)cc5)n(C)c4=O)cc3F)ccnc2cc1OCCCN1CCOCC1 | · | · | · | · | · | 24.3µM*
COC(=O)C1=C(\O)CCCC/C=C\1C(=O)O | 2.82µM* | 14.0% | i | 11.6 | 5.7% | 12.6%
